# ST2 IL33 inh: IL1RL1 inhibition; Q01638; AlphaLISA ST2-Fc/biotin-IL-33 interaction, 1 h; inhibition, % for hits at 17 µM; actives 2.3% (n = 78,000); in the data active means inhibition above about 30%
# Target sequence (Q01638 whole entry, looked up): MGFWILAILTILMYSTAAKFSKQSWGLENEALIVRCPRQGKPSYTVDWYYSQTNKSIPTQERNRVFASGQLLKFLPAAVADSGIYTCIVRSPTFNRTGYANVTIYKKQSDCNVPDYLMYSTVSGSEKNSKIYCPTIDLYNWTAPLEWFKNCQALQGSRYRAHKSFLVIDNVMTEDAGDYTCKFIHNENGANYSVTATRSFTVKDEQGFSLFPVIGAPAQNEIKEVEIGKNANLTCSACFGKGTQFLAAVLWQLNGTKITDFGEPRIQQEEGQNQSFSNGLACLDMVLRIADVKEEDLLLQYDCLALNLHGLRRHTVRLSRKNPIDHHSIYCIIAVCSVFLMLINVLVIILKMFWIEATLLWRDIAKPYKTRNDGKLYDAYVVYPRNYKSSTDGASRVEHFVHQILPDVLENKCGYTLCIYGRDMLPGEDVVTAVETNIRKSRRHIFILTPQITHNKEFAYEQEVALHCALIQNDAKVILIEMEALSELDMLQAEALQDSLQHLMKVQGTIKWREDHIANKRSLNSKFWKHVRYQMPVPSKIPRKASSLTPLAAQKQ
# A number is an active result; . = inactive; ! = a repeat was not active. Only a selection was taken, and hits are over-represented in it overall.
SMILES,ST2 IL33 inh
CCC(c1cccnc1)N(C)Cc1cc2c(cc1Cl)OCO2 (centres undefined),.
O=C(O)c1cccc(NC(=O)c2cccc(Br)c2)c1,.
O=C(Nc1nc2ccc(F)cc2s1)c1ccc(S(=O)(=O)N2CCc3ccccc3C2)cc1,.
CS(=O)(=O)N(CC(=O)N1CCC(Cc2ccccc2)CC1)c1ccccc1F,.
CSCC(=O)N[C@H]1CCN2C(=O)N(c3ccc(C(C)C)cc3)C(=O)[C@@H]2C1,52.0%
CCCCCN1C(=O)C(=O)c2cc(Br)ccc21,46%
Cc1ccccc1N=C1NC(=O)c2cccc([N+](=O)[O-])c21,.
Nc1ccc(-c2cc(-c3ccccc3)nc(-c3ccc(N)cc3)n2)cc1,.
O=C(NCc1ccccn1)c1cc(NCC2CC2)cc(S(=O)(=O)N2CCCC2)c1,.
COc1ccc(C2CC(c3ccc(Br)cc3)=NN2C(=O)CCCC(=O)O)cc1 (centres undefined),.
O=C1Nc2ccccc2/C1=C/C(=O)c1ccc(Cl)cc1,32%
COCCNC(=O)c1cc2cc3ccc(C)cc3nc2s1,.
COc1nc(N(C)C)nc(N(C)C)n1,.
O=C(CN1C(=O)/C(=C\c2ccc(Cl)cc2)Sc2ccccc21)NCCN1CCOCC1,30%
Cc1ccc(C(=O)Nc2nc(-c3ccccc3)cs2)c(Cl)c1,.
Cc1ccccc1-c1nc2cc(NC(=O)c3ccc4c(c3)OCCO4)ccc2o1,.
CCCCOC(=O)CSC1=C(C#N)C(c2sccc2C)CC(=O)N1 (centres undefined),.
CCCCn1cnc2cc(NCc3ccccc3O)ccc21,.
CCOC=NC1=C(C#N)C(c2ccccc2)C2=C(CC(C)(C)CC2=O)O1 (centres undefined),59.0%
CNC(=O)c1ccc(-c2cc(NCCN(C)C)nc3[nH]ccc23)o1,.
O=S(=O)(c1ccc(F)cc1)c1ccc(-c2ccccc2)cc1,.
CCOC(=O)C1C(=O)C=C(c2cccs2)CC1c1cccc(F)c1 (centres undefined),47%
COc1cccc(-n2cc(CNC3CCN(S(C)(=O)=O)CC3)cn2)c1,.
CCCOc1ccccc1C1NC(=O)NC(C)=C1C(=O)OCCSC (centres undefined),.
COc1cc(C(Nc2cccc(C)n2)c2ccc3ccc(C)nc3c2O)ccc1O (centres undefined),.
SMILES,ST2 IL33 inh
CCOc1ccccc1C1C(C(=O)OCCSCC)=C(C)NC2=C1C(=O)CC(C)(C)C2 (centres undefined),.
CC(Cn1cccn1)C(=O)Nc1cccc(NC(=O)Cc2ccccc2)c1 (centres undefined),.
O=C(COc1ccccc1Cl)Nc1ncc(S(=O)(=O)c2ccc([N+](=O)[O-])cc2)s1,.
CC1=CC[C@@H]2CN(C(=O)CCNC(=O)c3ccccc3F)C[C@@H]2C1,.
O=C(c1nn2cc(Br)cnc2c1Br)N1CCOCC1,.
N#Cc1ccc(Oc2ccc(C(=O)O)cc2)cc1C#N,.
Cc1c(N=Cc2ccccc2O)c(=O)n(-c2ccccc2)n1C,.
CSc1nc(-c2ccco2)nc2c1c(=O)n(C)c(=O)n2C,.
CCCNC(=O)c1sc2c(Cl)c(OC)ccc2c1Cl,53%
CC(C)OC(=O)c1c(NC(=O)CSc2ncccn2)sc2c1CCCC2,.
CC1CCc2c(sc(N=Cc3cccnc3)c2C#N)C1 (centres undefined),30.0%
Cc1cc(Cl)ccc1NC(=O)Cc1ccccc1[N+](=O)[O-],.
Cc1ccc(Nc2cc(C)nc(N3CCN(S(=O)(=O)c4c(C)cc(C)cc4C)CC3)n2)cc1,.
O=C(Nc1cccc(NC(=O)c2ccco2)c1)c1cccc(Br)c1,53%
CCNC(=O)O[C@@H]1CO[C@H]2[C@@H]1OC[C@@H]2NC(=S)Nc1cccc(C#N)c1,92%
COc1cccc2cc(C(=O)NC(C)=O)c(=Nc3cccc(F)c3)oc12,.
Cc1ccc(-c2ccnc(-n3ncc(C(=O)NCC4(N5CCCCC5)CCCC4)c3C3CC3)n2)o1,.
COc1ccc(C2C(C(N)=O)=C(C)Nc3nc(SCc4ccccc4)nn32)cc1OC (centres undefined),.
CN1C(=O)C2(CCCN(C(=O)CCn3cnnc3)C2)c2ccccc21 (centres undefined),.
CC1C(=O)N(C)CCN1Cc1cccc(OCc2ccccn2)c1 (centres undefined),.
O=c1ccn(-c2ccccc2)[nH]1,.
COc1ccc2cc3cc(C(=O)Nc4ccc(OC)c(OC)c4)oc3nc2c1,.
CC1(O)c2ccccc2C(=O)N1Cc1ccccc1 (centres undefined),.
O=C(c1cn[nH]c1)N1CCOC(CC(c2ccccc2)c2ccccc2)C1 (centres undefined),.
O=C1c2ccccc2-c2ncnc3c(S(=O)(=O)O)cc(O)c1c23,.
SMILES,ST2 IL33 inh
CC(=O)Nc1cccc(N(C)C)c1,.
NC(=O)c1ccc(NC(=O)C2CCN(C(=O)Cc3ccccc3)CC2)cc1,.
CC(C)=CCn1c(N2CCN(C)CC2)nc2c1c(=O)[nH]c(=O)n2C,.
O=C(Cc1cccs1)N1CCc2c(c(C(=O)N3CCOCC3)nn2CCCc2ccccc2)C1,.
CN(C(=O)N1c2ccccc2Sc2ccccc21)c1ccccc1,.
Cc1cc(C)cc(-n2cnc3cc(C(=O)NCc4cccnc4)ccc32)c1,.
CCN(CC)CC(=O)Nc1c(C(=O)c2ccccc2)oc2ccccc12,43%
CCCn1c2ccccc2c2nnc(SCC(=O)c3ccccc3)nc21,.
COc1ccc(S(=O)(=O)Nc2cc(C)cc(C)c2)cc1,.
O=S(=O)(c1ccc(Cl)c(Cl)c1)N1CCCCC1,.
Cc1ccccc1-n1nc([N+](=O)[O-])c(=NCc2ccc3c(c2)OCO3)n1O,.
CS(=O)(=O)N(CC(=O)N1CCN(c2ccccc2F)CC1)c1ccccc1,.
O=[N+]([O-])c1cccnc1NCc1ccccc1,39%
N#C/C(=C\Nc1ccc(F)cc1)c1nc(-c2cc3cc(Br)ccc3oc2=O)cs1,.
CC1=C(C(N)=O)C(c2cccc(F)c2)n2nc(SCc3ccccc3)nc2N1 (centres undefined),32.0%!
CCSc1nc2c(c(=O)n1-c1ccccc1OC)SCC2,.
CCOc1cc(CN2CCSCC2)ccc1OC,.
N#CC1=C(N)Oc2n[nH]c(-c3ccccc3)c2C1c1ccc([N+](=O)[O-])cc1Cl (centres undefined),.
CC(=O)c1ccc(Oc2ccc(N)cc2)cc1,.
CC1CCc2c(sc(NC(=O)c3cc(=O)c4ccccc4o3)c2C#N)C1 (centres undefined),.
O=C(c1ccc(F)cc1)N(Cc1ccccc1)Cc1ccccc1,.
COc1ccccc1-n1c(SCC(=O)Nc2ccccc2)nc2c(c1=O)SCC2,35%!
CCOC(=O)C1=C(C)Nc2nc(SCc3ccccc3)nn2C1c1ccccc1OC (centres undefined),.
Clc1ccccc1/C=C/C=Nc1ccc(N2CCOCC2)cc1,38%

# Bioassay records deposited in PubChem BioAssay by Paczesny and Yang Labs, IUPUI and University of Michigan.
